# Measured values published in PubChem BioAssay (Tox21).
# Inconclusive results are not listed. Where a call stands in place of a potency, no number is given. Activity calls are given as the source filed them. The call rests on the fitted dose curve; in most records, active means well fitted cell-killing curve with a large enough effect in the repeat runs; inconclusive means weak or mixed curves, or effect the other way; inactive means flat fitted curve, though single readings scatter.
# Assay: Human pregnane X receptor (PXR) small molecule agonists, qHTS cell viability counter screen (AID 1346977); further: nearly all actives have a fitted effect of over 50% in size
# Details: PXR-Luc HepG2 viability, CellTiter-Fluor, 24 h; series mostly up to 92.4 µM
# Procedure, shortened: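 Tox21 qHTS format; PXR-Luc HepG2, 2,000/well, charcoal-stripped FBS 5%. Cpd exposure 24hr. Read: CellTiter-Fluor fluorescence, multiplexed with luciferase.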
row,Compound,Potency
1,CCOCCOCCOCC,inactive
2,CO[C@@H]1[C@@H](OC(N)=O)[C@@H](O)[C@H](Oc2ccc3c(O)c(NC(=O)c4ccc(O)c(CC=C(C)C)c4)c(=O)oc3c2C)OC1(C)C,inactive
3,C=Cc1ccccn1,inactive
4,CCCC/C=C/C=C\C=O,inactive
5,CCCN1C[C@H](CSC)C[C@@H]2c3cccc4[nH]cc(c34)C[C@H]21,inactive
6,c1ccc2c(c1)ccc1c3ccccc3ccc21,inactive
7,CCO[Si](CCCS)(OCC)OCC,inactive
8,COC(=O)CCCCCCCC(=O)OC,inactive
9,O=C(O)c1cc(Cl)cc([N+](=O)[O-])c1Cl,inactive
10,O=C1CCCC(=O)O1,inactive
11,CC1=C(C(=O)O)N2C(=O)[C@@H](NC(=O)[C@H](N)c3ccc(O)cc3)[C@H]2SC1,inactive
12,CC(CC=O)CCCC(C)(C)O (stereo not drawn),inactive
13,O=C1O[C@@H]2[C@@H](O)[C@H](O)O[C@@H]2[C@H]1O,inactive
14,COCCc1ccc(OCC2CO2)cc1 (stereo not drawn),inactive
15,Cc1ccc2ccc(Cl)cc2n1,inactive
16,c1ccc2nccnc2c1,inactive
17,COc1cc(C(=S)N2CCOCC2)cc(OC)c1OC,inactive
18,COCCOCCOCCOCCO,inactive
